Screening data from PubChem.
Eya2 phos inh: Eya2 (human) phosphatase inhibition; recombinant Eya2, OMFP fluorescence dephosphorylation (OMFP is methylfluorescein phosphate); Potency, µM (series often up to 76.9 µM), for inactives: top-dose activity, negative = inhibition, most hits filed as inhibitors; 330,000 compounds, 0.006% hits; AID 488837; note: potency is the fitted concentration of half-maximal effect; % is set by controls: 0 for no effect and ±100 for the full control effect
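Eya2 (0.2 uM) preincubated 10 min at ambient with compound, then OMFP substrate added at 50 uM; 10 min reaction in 50 mM HEPES pH 7.5, 50 mM NaCl, 5 uM MgCl2, 0.05% BSA, 1 mM DTT. Fluorescence read at Ex 485/Em 525 nm.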
Six1-Eya2 blk: inhibitors of human Six1/Eya2 interaction; Q15475+O00167; AlphaScreen GST-Six1/His-Eya2 binding, biochemical; hits give low values; activity change, % (no concentration beside the values); 360,000 compounds, 0.56% hits; AID 651725; in the data active = activity change below about -65%; inconclusive = mostly about -30% to -63%; note: % is set by controls: 0 for no effect and ±100 for the full control effect
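Six1/Eya2 binding was read as AlphaScreen signal after compounds were pinned into GST-Six1 plus His-tagged Eya2 (5X stock 250/500 nM) in pH 8.0 Tris/NaCl/TCEP buffer, beads added, then incubated 1 h, 37 C, dark.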
CBFb-RUNX1 inh: inhibitors of human CBF-beta and RUNX1 interaction. Q01196+Q13951. AlphaScreen CBFb-His/RUNX1-biotin binding, biochemical. Potency, µM (doses to about 59.8 µM), inactives show top-dose activity, negative = inhibition, hits mostly inhibitors. 230,000 tested, under 10 active. AID 1477; note: % of control where 0% means no effect
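Interaction loss through any mechanism counts as activity. Pre-formed complex of His-CBF-beta and biotin-RUNX1 (30 nM apiece) is incubated with compound 15 min, then with 50 ng nickel and 50 ng streptavidin beads for 90 min before AlphaScreen detection.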
MBNL1 CUG block: MBNL1-poly(CUG) RNA binding inhibition. Q9NR56. TR-FRET MBNL1-His/biotin-(CUG)12 binding, 665/545 ratio. Potency, µM (series often up to 57.5 µM), inactives show at the highest dose activity change, negative = inhibition, hits mostly inhibitors. 280,000 compounds, 0.036% hits; active = well fitted inhibition curve with a large enough effect in the signal ratio, with a control signal flat, not every such curve was filed as active; inconclusive = small, poorly fitted or top-dose-only effect, or effect the other way, or a change in a side signal; inactive = no such curve, though single readings can be large or run the other way; the % refers to the signal ratio; note: potency is the fitted concentration of half-maximal effect; % is set by controls: 0 for no effect and ±100 for the full control effect
Target sequence (Q9NR56 whole entry, looked up): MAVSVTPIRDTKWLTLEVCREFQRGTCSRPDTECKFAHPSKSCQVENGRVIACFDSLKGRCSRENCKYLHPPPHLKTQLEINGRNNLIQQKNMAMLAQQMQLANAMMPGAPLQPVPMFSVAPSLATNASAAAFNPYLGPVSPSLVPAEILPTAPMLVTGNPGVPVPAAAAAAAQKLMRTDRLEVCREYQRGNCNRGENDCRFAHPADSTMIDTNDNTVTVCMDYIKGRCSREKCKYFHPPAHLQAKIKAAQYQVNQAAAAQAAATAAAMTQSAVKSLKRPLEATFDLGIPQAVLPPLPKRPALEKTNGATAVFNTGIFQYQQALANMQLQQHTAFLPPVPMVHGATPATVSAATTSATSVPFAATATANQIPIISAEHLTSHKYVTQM
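His-tagged MBNL1 binding to biotinylated (CUG)12 RNA was measured by TR-FRET using terbium anti-His antibody (0.055 ng/ul final) and streptavidin-XL665 (5 nM final). Compounds were titrated 92 nM to 58 uM; 60 min at room temperature.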
CtBP-E1A blk: blocks the CtBP interaction with E1A | AlphaScreen GST-E1A/His-CtBP binding, 1536-well; hits give low values | activity change, % (concentration not given with the values) | 340,000 compounds, 0.49% hits | AID 651724; in the data active = activity change below about -65%; inconclusive = mostly about -30% to -63%; note: % is set by controls: 0 for no effect and ±100 for the full control effect
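GST-E1A and His-tagged CtBP (125 nM each as 5X stock) were preincubated with pin-transferred compound for 2 h at 37 °C in the dark, then glutathione donor and nickel acceptor beads were added for 1 h before AlphaScreen reading.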
L3MBTL1 block: blocks human L3MBTL1. Q9Y468. AlphaScreen L3MBTL1–H3K9me1 peptide binding. Potency, µM (doses to about 57.1 µM), for inactives: top-dose activity, negative = inhibition, most hits filed as inhibitors. 230,000 compounds, 0.66% hits; note: potency is the fitted concentration of half-maximal effect; % is set by controls: 0 for no effect and ±100 for the full control effect; nearly all actives have a fitted effect of over 60% in size
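AlphaScreen proximity signal between nickel-chelate acceptor and streptavidin donor beads (final 10 ug/mL) reports binding of 50 nM L3MBTL1 to 75 nM biotin-H3 K9me1 peptide; complex incubated with compounds 30 min at room temperature; cefsulodin titration as control.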
* hit, by the source's call; ? = inconclusive; nt = not tested or not shown; ! = repeats disagree; [ ] = remark or other dose. A selection: hits, their analogues and other compounds. The true share with any hit is near 0.89%. Unless noted, calls come from the whole dose curve; as a rule, active = well fitted curve in the direction sought with a large enough effect; inconclusive = small, poorly fitted or top-dose-only effect, or another doubt; inactive = no such curve, though single readings can be large; an effect the other way counts as inactive or inconclusive.

SMILES	Eya2 phos inh	Six1-Eya2 blk	CBFb-RUNX1 inh	MBNL1 CUG block	CtBP-E1A blk	L3MBTL1 block
NCCCC[C@H](NC(=O)[C@H](Cc1ccccc1)NC(=O)[C@H](CCCN=C(N)N)NC(=O)[C@@H](N)Cc1ccc(O)cc1)C(N)=O	nt	nt	11.9%	nt	nt	nt
N#CC(=Cc1ccc(O)c(O)c1)C(N)=S	nt	nt	-9.8%	?	nt	nt
CCCCOC(C)=O	nt	nt	7.1%[21.7 µM]	nt	nt	nt
CCCCCC[C@H]1C(=O)O[C@H](C)[C@H](NC(=O)c2cccc(NC=O)c2O)C(=O)O[C@@H](C)[C@H]1OC(=O)CC(C)C	nt	nt	-6.7%[21.7 µM]	nt	nt	nt
O=[N+]([O-])c1cc(-c2ccc([As](=O)(O)O)cc2)ccc1[As](=O)(O)O	-8.2%	nt	-18.8%	?	nt	22.4µM*
COc1ccc2nc(/N=C/c3c(O)n(-c4cccc(Cl)c4)c(=O)[nH]c3=O)sc2c1	10.2%	-70.8*	-11.3%	-6.3%	?	-0.8%
Cc1cc2c(C(C)C)c(O)c(O)c(C=O)c2c(O)c1-c1c(C)cc2c(C(C)C)c(O)c(O)c(C=O)c2c1O	31.6µM*!	nt	?	?	nt	?
CCN(CC)C(=O)c1ccc2c(c1)C1C=CCC1C(C(=O)O)N2 (stereo unspecified)	-7.8%	-74.8*	nt	?	nt	nt
O=[N+]([O-])c1cc([As](=O)(O)c2ccc(O)c([N+](=O)[O-])c2)ccc1O	0.2%	7.8	6.5%	?	7.4	-19.8%
Cc1ccc2c(c1Cl)NC(C(=O)O)C1CC(Sc3ccccc3[N+](=O)[O-])C(Cl)C21 (stereo unspecified)	-0.7%	-6.9	?	11.6%	-8.2	nt
CC1=C(O)C(=O)C=C2C1=CC=C1C2(C)CCC2(C)C3CC(C)(C(=O)O)CCC3(C)CCC12C (stereo unspecified)	nt	-7.3	nt	nt	-1.3	nt
Cc1nc2ccccc2c(=O)n1/N=C/c1cc(Br)cc(Br)c1O	nt	-65.8*	nt	nt	-78.4*	nt
Cc1ccc(N)c(C)c1	-5.7%	6.4	-1.2%[21.7 µM]	nt	3.7	-4.7%
O=C(O)c1cccc2c1NC(c1cccc([N+](=O)[O-])c1)C1CC(Sc3ccccc3[N+](=O)[O-])C(Cl)C21 (stereo unspecified)	0.1%	-15.4	?	9.5%	-6.6	20µM*
COc1ccc(CN2C(=O)NC(=O)/C(=C/c3ccoc3)C2=O)cc1	?	-16.1	?	-13.6%	nt	?
CCCCCC(=O)N[C@@H](c1ccccc1)[C@@H](O)C(=O)O[C@H]1C[C@@]2(O)[C@@H](OC(=O)c3ccccc3)C3[C@](C)(C(=O)[C@H](O)C(=C1C)C2(C)C)[C@@H](OC1OCC(O)C(O)C1O)C[C@H]1OC[C@@]31OC(C)=O (stereo partly specified)	11.7%	-89.7*	nt	6.8%	-21.6	41.1%
NP(=O)(OCCCc1ccccc1)Oc1ccc(Cl)cc1 (stereo unspecified)	0.8%	1.9	nt	-2.7%	3.0	14.1µM*
Cc1ccc(-n2c(O)c(C=NCc3ccco3)c(=O)[nH]c2=S)cc1C	12.4%	-11.0	-8.0%	nt	1.9	31.6µM*
CN1C(=O)NC(=O)/C(=C/c2ccc([N+](=O)[O-])o2)C1=O	-3.0%	?	-14.4%	?	8.8	25.1µM*
c1ccoc1	nt	nt	1.1%[21.7 µM]	nt	nt	nt
C(=NC1CCCCC1)=NC1CCCCC1	nt	nt	11.3%[21.7 µM]	nt	nt	nt
CCOC(=O)CC(SP(=O)(OC)OC)C(=O)OCC (stereo unspecified)	nt	nt	-11.9%[21.7 µM]	nt	nt	nt
CCN(CC)C(=O)c1ccc2c(c1)C1C(Cl)C(Sc3ccccc3[N+](=O)[O-])CC1C(C(=O)O)N2 (stereo unspecified)	8.6%	?	nt	nt	?	14.1µM*
CC(C)c1ccc(-n2c(O)c(/C=N/NC(=O)c3ccccc3O)c(=O)[nH]c2=S)cc1	4.6%	?	nt	?	?	-41.7%
O=C1CC2OCC=C3CN4CC[C@]56c7ccccc7N1C5C2[C@H]3C[C@H]46 (stereo partly specified)	nt	nt	15.6%	nt	nt	nt
SMILES	Eya2 phos inh	Six1-Eya2 blk	CBFb-RUNX1 inh	MBNL1 CUG block	CtBP-E1A blk	L3MBTL1 block
Cc1c(N=Nc2c(O)n(Cc3ccccc3)c(=O)[nH]c2=O)c(=O)n(-c2ccccc2)n1C	-2.7%	-89.3*	nt	?	-71.7*	?
CCN1C[C@]2(C)CC[C@H](O)[C@@]34[C@@H]5C[C@@H]6[C@@H](OC)C[C@@](O)(C5[C@H]6O)[C@@H](C[C@@H]23)[C@@H]14	nt	nt	-11.9%	nt	nt	nt
CCC1CN2CCC1CC2C(O)c1ccnc2ccc(OC)cc12 (stereo unspecified)	nt	nt	2.4%	nt	nt	nt
OC(c1ccc(Cl)cc1)(c1ccc(Cl)cc1)C(Cl)(Cl)Cl	nt	nt	6.8%[21.7 µM]	nt	nt	nt
O=C1NC(=O)N(c2ccccc2)C(=O)/C1=C\c1ccc([N+](=O)[O-])o1	19.8%	nt	?	nt	nt	3.16µM*
CC(C)=CCCC1(C)C=Cc2c(O)c3c(c(CC=C(C)C)c2O1)OC12C(CC4CC1C(C)(C)OC2(C/C=C(/C)C(=O)O)C4O)C3=O (stereo unspecified)	nt	nt	10.2%	nt	nt	nt
CCOC(=O)[C@]12Cc3cc(Cl)ccc3[C@H]1N(C1CCCCC1)C(=O)c1ccccc12	nt	-4.3	nt	nt	-1.3	nt
CNCC(N)C(=O)O (stereo unspecified)	nt	nt	22.7%	nt	nt	nt
CCCCn1c(NS(=O)(=O)c2ccccc2)c(C(=O)OCC)c2nc3ccccc3nc21	-10.3%	14.5	?	4.7%	-2.8	4.47µM*
Cc1ccc(N=Nc2cc(C)ccc2N)cc1	-5.2%	?	nt	?	-80.4*	14.1µM*
Cn1c(=O)c2c(nc(N/N=C/c3c(O)n(-c4ccccc4)c(=S)[nH]c3=O)n2C)n(C)c1=O	7.4%	-84.0*	nt	-4.1%	-84.2*	9.0%
COc1ccc(-c2cc(=NCCCCCC(=O)O)c3cc(C)ccc3o2)cc1	-13.8%	-83.0*	-3.9%	?	-90.4*	nt
Cc1c(N=Cc2c(O)n(Cc3ccccc3)c(=O)[nH]c2=O)c(=O)n(-c2ccccc2)n1C	5.5%	-12.2	11.9%	-9.0%[11.5 µM]	-7.9	4.2%
N/C(=N\N=C/c1ccc(-c2ccc(O)c(C(=O)O)c2)o1)N[N+](=O)[O-]	9.8%	?	nt	?	?	11.2µM*
CCOc1ccc(N2C(=O)/C(=C/c3ccco3)C(=O)NC2=S)cc1	16.9%	-81.0*	nt	12.2%	nt	-8.0%[2.29 µM]
CN1C(=O)NC(=O)/C(=C\c2ccc([N+](=O)[O-])o2)C1=O	15.2%	?	1.7%	?	-1.0	10µM*
CCOc1ccc(N2C(=O)/C(=C\c3cccs3)C(=O)NC2=S)cc1	12.7%	0.9	-3.4%	nt	0.0	25.1µM*
Cc1cc(SCc2sc(-c3ccc(C(F)(F)F)c(F)c3)nc2C)ccc1OCC(=O)O	nt	nt	-6.2%	nt	nt	nt
